Test results published in ChEMBL document CHEMBL3433997, “St. Jude Leishmania screening dataset” (2016).

Key:
Type in all cases: functional
[1] = biological target: Solute carrier family 2, facilitated glucose transporter member 1 (Homo sapiens) (UniProt P11166); assay: ST_JUDE_LEISH: Cytotoxicity at 2uM final concentration against transgenic Leishmania Mexicana promastigotes LmGLUT1 that are glucose transport deficient and complemented with the human glucose transporter GLUT1. Activity is measured by DNA content using SYBR green in vitro
Chain of Solute carrier family 2, facilitated glucose transporter member 1 (Homo sapiens) (P11166 whole entry): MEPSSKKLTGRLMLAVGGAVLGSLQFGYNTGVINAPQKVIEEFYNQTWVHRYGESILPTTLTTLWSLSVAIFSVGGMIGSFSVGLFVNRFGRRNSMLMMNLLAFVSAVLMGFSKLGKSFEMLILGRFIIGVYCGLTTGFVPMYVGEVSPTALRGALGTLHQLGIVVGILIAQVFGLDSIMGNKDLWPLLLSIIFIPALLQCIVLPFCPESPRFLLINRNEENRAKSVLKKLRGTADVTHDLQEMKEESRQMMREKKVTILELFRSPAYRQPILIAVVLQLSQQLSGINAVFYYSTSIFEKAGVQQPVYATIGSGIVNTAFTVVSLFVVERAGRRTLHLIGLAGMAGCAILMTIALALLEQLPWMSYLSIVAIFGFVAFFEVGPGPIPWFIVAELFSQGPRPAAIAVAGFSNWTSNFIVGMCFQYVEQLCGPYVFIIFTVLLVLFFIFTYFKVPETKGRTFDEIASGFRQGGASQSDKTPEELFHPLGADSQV

[2] = biological target: Hexose transporter 1 (Plasmodium falciparum) (UniProt O97467); assay: ST_JUDE_LEISH: Cytotoxicity at 2uM final concentration against transgenic Leishmania Mexicana promastigotes LmPfHT that are glucose transport deficient and complemented with the Plasmodium falciparum hexose transporter. Activity is measured by DNA content using SYBR green in vitro
[3] = biological target: Glucose transporter (Leishmania mexicana) (UniProt O61059); assay: ST_JUDE_LEISH: Cytotoxicity at 2uM final concentration against transgenic Leishmania Mexicana promastigotes LmGT2 that are glucose transport deficient and complemented with the L. Mexicana glucose transporter 2. Activity is measured by DNA content using SYBR green in vitro

| SMILES | inhibition [1] [%] | inhibition [2] [%] | inhibition [3] [%] |
| --- | --- | --- | --- |
| COc1ccc(Nc2ncc3c(-c4cccc(NC(=O)Cc5cccc(F)c5)c4)c[nH]c3n2)cc1OC | 5.69 | 3.23 | 4.39 |
| O=C(Nc1cccc(-c2ccc(-c3nc4cc(F)ccc4[nH]3)s2)c1)c1ccncc1 | 6.59 | 5.83 | 3.32 |
| CCOc1ccc(CCCON2C(=N)N=C(N)NC2(C)C)cc1 | 9.39 | 10.4 | 9.73 |
| CO/C(=C\C=C\c1cc2cc(Cl)c(Cl)cc2[nH]1)C(=O)NCCCN1CCN(c2cccc(OCC(=O)Nc3cccc(C(=O)c4ccccc4)c3)c2)CC1 | 4.84 | 2.82 | 2.69 |
| Cc1nc(-c2cccc(C(=O)N(Cc3cncn3Cc3cccc(C(F)(F)F)c3)CC3CC3)c2)cs1 | 2.11 | 4.67 | 4.26 |
| Nc1nc(N)c2c(ccc3c2ccn3Cc2cccc3ccccc23)n1 | 97.3 | 96 | 88.4 |
| CCOc1ccccc1C1CCN(CCCCNC(=O)c2ccc(NC(=O)c3ccc(Cl)cc3)cc2)CC1 | 10.6 | 7.51 | 10.8 |
| CC(Oc1ccc(NC(=O)c2cccs2)cc1)C(=O)c1ccc(Cl)cc1 (centres undefined) | 11.3 | 10 | 7.25 |
| COc1ccc2cc(-c3nc(-c4c(Cl)cccc4Cl)[nH]c3-c3ccnc(NCCC4CCCN4C)c3)ccc2c1 (centres undefined) | 29.7 | 12.8 | 8.98 |
| CCC(=O)NC(c1ccco1)c1cc(Cl)c2cccnc2c1O (centres undefined) | 12.9 | 12.3 | 10.7 |
| CS(=O)(=O)c1ccc(-c2cnc(N)c(-c3cccc(CO)c3)c2)cc1 | 3.95 | 3.16 | 4.32 |
| CN(C)S(=O)(=O)c1ccc(C(=O)N(c2nc(-c3ccccc3)cs2)C2CCCCC2)cc1 | 3.2 | 3.31 | 2.06 |
| CNC(=O)C1Cc2c([nH]c3ccc(Cl)cc23)C2(CCN(CCc3ccccc3)CC2)N1 (centres undefined) | 3.32 | 0.71 | -2.87 |
| CCCCCCP(=O)(COc1ccc(CCN(CC(O)COc2cccc3[nH]c(C(N)=O)cc23)CC(O)COc2cccc3[nH]c(C(N)=O)cc23)cc1)OCCCC (centres undefined) | 8.37 | 8.1 | 6.45 |
| O=C(Nc1ccccc1Br)c1cn(-c2ccccc2)nc1-c1cccc([N+](=O)[O-])c1 | 10.6 | 10.4 | 8.93 |
| O=C(NCCN1CCCCC1)N1CCCN(c2ncnc3cc(-c4ccccc4)sc23)CC1 | 2.21 | 1.64 | 2.05 |
| Cc1ccc(NC(=O)Nc2ccc(Cn3ncc(N4CCCNCC4)c(Cl)c3=O)cc2)cc1 | 2.01 | 4.54 | 1.32 |
| O=C(/C=C/c1ccc(Cl)c(Cl)c1)N1CCCC(CCCN2CCC(c3c[nH]c4ccccc34)CC2)C1 (centres undefined) | 4.23 | 3.51 | -0.35 |
| CC(C)CCNc1nc2ccccc2nc1Nc1cccc(C(F)(F)F)c1 | 2.21 | 3.55 | 2.32 |
| Cc1cccc2nc(-c3ccc(-c4ccc(NC(=O)NCc5cccc(F)c5)cc4)cc3)[nH]c12 | 11.4 | 12.2 | 10.3 |
| CCCC(C)Nc1nc(C)cc(N[C@@H](CC(C)C)C(=O)NCc2cccc(F)c2)n1 (some centres undefined) | 4.43 | 5.69 | 3.7 |
| O=C(Nc1ccc(C(F)(F)F)cc1)N[C@H]1CCN(CCCCCNC(=O)C2CC2c2ccc(Cl)c(Cl)c2)C1 (some centres undefined) | 3.36 | 2.73 | 2.17 |
| Cc1cc(OCCCN2CCC(NS(=O)(=O)c3ccc(Cl)c(Cl)c3)CC2)c2ccccc2n1 | 4.28 | 4.69 | 4.76 |
| COC(=O)c1ccc2nc(-c3cc(OC)c(O)c(C(=O)NC4CCN(Cc5ccccc5)CC4)c3)[nH]c2c1 | 8.4 | 5.32 | 7.01 |
| CC(=O)Oc1c(Cl)c(C)nc(C)c1-c1ccc(Oc2ccc(OC(F)(F)F)cc2)cc1 | 3.62 | 3.09 | 2.42 |
| COc1cc(CCNc2nc(NCc3ccccc3-c3ccccc3)nc(N3CCC(N)CC3)n2)ccc1O | 4.17 | 0.92 | 2.4 |
| O=C1Nc2ccc3ncccc3c2/C1=C/Nc1ccc(N2CCN(CCO)CC2)cc1 | 2.74 | 2.28 | 2.47 |

| SMILES | inhibition [1] [%] | inhibition [2] [%] | inhibition [3] [%] |
| --- | --- | --- | --- |
| CCOc1ccc(CCC(=O)O)cc1OCC | 2.83 | 3.36 | 2.88 |
| CC(=O)Nc1ccc(C(=O)Nc2cccc(-c3ccc(-c4nc5cc(F)ccc5[nH]4)cc3)c2)cn1 | -1.01 | 2.17 | 0.38 |
| CCN(CC)c1nc(Nc2cc(C)ccc2C)nc(Nc2ccccc2O)n1 | 4.16 | 5.53 | 4 |
| CCN1CCN(CCCNc2ccnc3cc(Cl)ccc23)CC1 | 0.93 | 2.24 | 2.15 |
| Cc1nc2nc(N)nc(N)c2c(C)c1Cc1ccc(C#N)cc1 | 0.34 | 4.37 | -0.44 |
| COc1ccc2nccc([C@@H](O)CN3CCC(NCc4cc5oc(=O)n(C)c5cc4F)CC3)c2c1 | 0.9 | 0.07 | 0.86 |
| FC(F)(F)c1ccc2[nH]c(-c3ccc(-c4ccc(CNCCc5ccncc5)cc4)cc3)nc2c1 | 1.37 | -3.26 | 0.57 |
| O=C(Nc1ccc(Cl)cc1)Nc1ccc(OCC(O)CN2CCCCC2)cc1 (centres undefined) | 7.33 | 8.27 | 7.64 |
| COc1ccc(C(=O)C2CC2CN(C)CCC(O)c2ccc(Cl)c(Cl)c2)cc1 (centres undefined) | 1.1 | 1.11 | 4.55 |
| COc1ccc(Cn2c(N3CCN(S(=O)(=O)c4ccc(OC)cc4)CC3)nc3c2c(=O)n(CC2CC2)c(=O)n3CC2CC2)cc1 | 0.89 | -0.86 | -1.39 |
| Cn1nc(C(F)(F)F)cc1-c1ccc(C(=O)Nc2ccc3c(c2)CNCC3(C)C)s1 | 4.85 | 0.03 | 2.34 |
| CC(C)(CNCCOc1ccc(Cl)cc1)c1nc(-c2ccnc(N)n2)c(-c2ccc(Cl)c(O)c2)[nH]1 | 2 | 1.8 | 0.27 |
| CS(=O)(=O)CCNc1cc(N2CCc3ncnc(Nc4ccc(OCc5cccc(F)c5)c(Cl)c4)c3C2)ncn1 | -0.04 | 0.75 | 0.08 |
| NCCCNc1nccc(N2CCc3ncnc(Nc4ccc(OCc5cccc(F)c5)c(Cl)c4)c3C2)n1 | 2.13 | 4.48 | 4.02 |
| O=C(Nc1nc2cc(S(=O)(=O)NCCc3cccc(F)c3)ccc2n1CCCn1ccnc1)c1ccc(Cl)cc1 | 1.22 | 0.32 | 4.97 |
| O=C(/C=C/c1ccc(C(F)(F)F)cc1)NCCCCCN1CCN(C(=O)Nc2ccc(F)c(Cl)c2)CC1 | 3.33 | 2.52 | 0.69 |
| NC1CCN(Cc2ccc(-c3cccc(-c4nc5ccccc5[nH]4)c3)cc2)C1 (centres undefined) | 5.49 | 5.29 | 5.76 |
| CC12CCC(=O)N1C(C(=O)Nc1cccc(C(=O)Nc3cccc(C(F)(F)F)c3)c1)CS2 (centres undefined) | 5.52 | 6.47 | 6.41 |
| O=C(Nc1cc(F)cc(F)c1)N1CCOC(CCN2CCC(c3ccccc3)CC2)(c2ccc(Cl)c(Cl)c2)C1 (centres undefined) | 4.27 | 2.5 | 2.87 |
| O=C(Nc1cccc(Cl)c1N1CCOCC1)C(Cl)(Cl)Cl | 1.32 | 0.42 | 1.03 |
| O=C(Nc1cc(F)cc(-c2cccnc2)c1)c1ccc2c(=O)n(Cc3ccccc3)cnc2c1 | 0.81 | 1.52 | -1.46 |
| O=C(c1cc(-c2cccs2)n[nH]1)N1CCN(S(=O)(=O)c2ccc(Br)cc2)CC1 | 0.07 | 3.88 | 2.13 |
| CCCCCN1CCCN(Cc2cccc(NC(=O)c3cc4ccccc4s3)c2)CC1 | 1.99 | 1.5 | 3.66 |
| COc1ccccc1C(C)NCC(=O)Nc1cc(C(F)(F)F)ccc1Cl (centres undefined) | 1.79 | 3.31 | 0.58 |
| CCCOc1cccc(C(=O)N[C@@H](Cc2ccccc2)[C@H](O)CNCc2ccccc2OC)c1 | 3.73 | 2.98 | 4.75 |
| COc1ccc(-c2cccc(NC(=O)c3cccc(Cl)c3)c2)cc1CN1CCN(C)CC1 | 11.2 | 12 | 7.77 |
